Source: PubChem BioAssay (Sanford-Burnham Center for Chemical Genomics)
Only some compounds are listed: those with a hit (about 4% of all), similar ones and a draw of the others.
Peg3 prom inh – reduces Peg3 promoter-driven luciferase expression in HeLa. HeLa PEG-Prom luciferase reporter, luminescence, overnight. inhibition, % at 20 µM. 360,000 tested, 1.7% active;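 active = inhibition of at least 50% at 20 µM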
CF NFkB block – cystic fibrosis NF-kB activation inhibition; KKLEB NF-kB-GFP reporter, PAF-induced, GFP fluorescence overnight; inhibition, % at 5 µM; 360,000 tested, 0.86% active;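 active = at least 50% inhibition at 5 µM, scaled per plate between neutral and stimulator controls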;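 also: PAF is a Pseudomonas aeruginosa culture filtrate used as stimulus; plate controls were PAF-stimulated DMSO wells for no effect and unstimulated DMSO wells for full effect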
TROY NFkB inh – TROY signaling inhibition | Q293 LMP1-TROYcd NF-kB luciferase reporter, 4 h | inhibition, % at 10 µM | 360,000 tested, 0.98% active;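 active = compounds whose plate-normalised and pattern-corrected inhibition of the luciferase reporter signal at the single screening dose is 50% or more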
TWEAK Fn14 block – inhibitors of TWEAK-Fn14 interaction signaling; TWEAK-stimulated Fn14 reporter cells, luciferase luminescence, 8 h; 360,000 tested, 2% active; inhibition, % at 10 µM; in the data active = inhibition above about 50%
KKLEB tox – counter-screen for CF NF-kB inhibitors: cytotoxicity; KKLEB CF airway cells viability, ATPlite luminescence, overnight; stronger effect = lower value; cells stimulated with P. aeruginosa culture filtrate; activity change (cytotoxicity), % at 5 µM; 360,000 tested, 0.36% active;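 active = corrected activity change at or below -50% at 5 µM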
HIF-2a block – inhibitors of HIF-2a; 786-0 RCC cells HIF-2a reporter, luciferase luminescence, overnight; inhibition, % at 18.8 µM; 360,000 tested, 0.72% active; AID 624352;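 active = inhibition of the luminescence signal of 40% or more relative to plate controls, in a single-dose primary screen at 18.75 µM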
CF NFkB conf – confirmation of cystic fibrosis induced NF-kB inhibitors; shares compounds with CF NFkB block; KKLEB CF airway cells, PAF-induced NF-kB-GFP fluorescence, overnight; inhibition, % at 5 µM; 1,300 tested, 64% active; AID 602472; in the data active = inhibition above about 40%;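 also: stimulus PAF is a Pseudomonas aeruginosa filtrate and not platelet activating factor; plate controls were DMSO wells with stimulus for no effect and unstimulated DMSO wells for full effect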
* = called active by the depositor; · = no result shown.

SMILES	Peg3 prom inh	CF NFkB block	TROY NFkB inh	TWEAK Fn14 block	KKLEB tox	HIF-2a block	CF NFkB conf
COc1ccc2cc(C(N)=O)c(=Nc3ccc(C)cc3)oc2c1	-166	63*	7	67*	-14	-215	96*
Cn1cnnc1Sc1ccc(/C=C/C(=O)c2ccc(O)cc2)cc1[N+](=O)[O-]	110*	59*	27	90*	-2	36	-91
CCS(=O)(=O)CCSc1nc2ccccc2s1	3	-7	-2	-8	-4	-9	·
COc1ccc(C#Cc2ccc3c(c2)c(=O)c2ccccc2n3C)cc1	-42	-66	-17	-44	13	-83	·
C[C@H](NS(=O)(=O)c1ccc(Cl)cc1)C(=O)OCC(=O)NCCc1ccc(S(N)(=O)=O)cc1	17	16	2	5	-3	5	·
Cc1ccc2nsnc2c1NC(=O)c1ccc([N+](=O)[O-])o1	22	73*	-1	5	7	38	37
COCCn1c(=NC(=O)CCS(=O)(=O)c2ccccc2)sc2cc(C(=O)OC)ccc21	25	8	-16	-18	1	17	·
C=C(C)COc1ccc(-c2[nH]ncc2-c2ccc(OC)cc2)c(O)c1	22	53*	42	55*	2	5	72*
COc1ccc(COc2cc(-c3cccc(OC)c3)nc3ccc(NC(=O)c4cccnc4)cc23)cc1	54*	80*	3	-6	-17	17	92*
C[C@@H]1CC=C[C@H]2[C@H]1C(=O)N(Cc1ccccc1)[C@H]2c1cccc([N+](=O)[O-])c1	18	56*	6	-2	-21	13	16
O=C1NC[C@@H](CCCCN2CCN(CCc3ccc(O)cc3)C(=O)C2=O)N(Cc2ccccc2)C1=O	·	·	17	11	·	0	·
NC1=NN(c2c(Cl)cc(Cl)cc2Cl)C(=O)C1	2	7	-4	12	-5	-1	·
O=C(CSc1nc2ccccc2o1)N/N=C/c1ccccc1	-253	-7	-39	-22	11	-174	·
Cc1ccc(NC(=S)NC(NC(=O)c2ccccc2)C(Cl)(Cl)Cl)c(C)c1 (centres undefined)	35	-1	30	30	19	31	·
COc1ccc(S(=O)(=O)NNC(N)=S)cc1	1	-17	13	-3	0	14	·
COc1ccc(CN(CCC(c2ccc(F)cc2)C2CCOC(C)(C)C2)C(=O)c2ccco2)cc1 (centres undefined)	51*	74*	11	27	-15	2	49*
COc1ccc(NC(=O)c2cc3c(-c4ccc(OC)c(OC)c4)nn(C)c3s2)cc1OC	-69	87*	-50	58*	-21	-2	62*
COc1ccc(CN(C(=O)/C=C/C(=O)c2ccc(OC)cc2O)C(C(=O)NC2CCCCC2)c2ccncc2)cc1 (centres undefined)	9	-4	4	2	2	32	·
COc1ccccc1-n1nnnc1SCC(=O)Nc1ccc(C)c(N)c1	16	16	-13	8	-10	-9	·
CC1(C)COC(/C=C/c2cccc([N+](=O)[O-])c2)=N1	-29	52*	-27	36	-14	-35	39
CC[C@@H](C(=O)[C@@H](C)[C@@H](O)[C@H](C)[C@@H]1O[C@@H]([C@@H](CC)C(=O)O)CC[C@@H]1C)[C@H]1O[C@]2(C=C[C@@H](O)[C@]3(CC[C@@](C)([C@H]4CC[C@](O)(CC)[C@H](C)O4)O3)O2)[C@H](C)C[C@@H]1C	101*	69*	51*	56*	4	-35	105*
Cc1ccc(S(=O)(=O)N2CC3(O)CN(C(=O)OC(C)C)N(C(=O)OC(C)C)CC3(OC(=O)NCc3ccco3)C2)cc1 (centres undefined)	17	19	-6	-16	9	-8	·
COc1ccc(CN2CCN(c3ncnc4scc(-c5ccc(F)cc5)c34)CC2)cc1	19	14	-4	-17	-4	9	·
CCc1cc2c(Sc3nc4ccccc4s3)ncnc2s1	15	67*	-21	94*	-46	-5	89*
COCc1ccc(CN2CCCCC2C(=O)Nc2ccc(Oc3ccccc3)nc2)o1 (centres undefined)	16	-40	-9	-13	25	-4	·
SMILES	Peg3 prom inh	CF NFkB block	TROY NFkB inh	TWEAK Fn14 block	KKLEB tox	HIF-2a block	CF NFkB conf
Nc1ccc(-c2nc3ccc(N)cc3[nH]2)cc1	-118	-27	-6	2	8	-28	·
CN(Cc1ccccc1F)c1cc2c(c3c1ccn3C)C1CCC2C1 (centres undefined)	1	-14	2	-14	-4	-6	·
O=C(COc1ccc(Cl)cc1)Nc1ncc([N+](=O)[O-])s1	-111	57*	48	79*	-49	-240	75*
O=C1c2ccccc2C(=O)N1CCc1ccccn1	3	13	-5	3	9	-40	·
COc1ccc(-c2cc(NC=O)c3ncc(-c4ccc(OC)c(OC)c4)n3c2)c(OC)c1	47	60*	-1	10	-28	10	87*
COc1cccc(-c2cnc3c(NC=O)cc(-c4ccc(OC)cc4OC)cn23)c1	-11	63*	12	21	-40	-10	76*
O=C(C1CCCN(Cc2cccc(Cl)c2)C1)N1CCCCC1 (centres undefined)	-1	4	6	4	4	8	·
C[C@H](CO)N1C[C@H](C)[C@@H](CN(C)C(=O)Nc2ccc3c(c2)OCO3)Oc2c(NC(=O)Nc3ccc(C(F)(F)F)cc3)cccc2C1=O	60*	80*	18	24	-18	-20	91*
Cc1onc(-c2ccccc2)c1C(=O)Nc1ncc([N+](=O)[O-])s1	34	47	48	35	-23	-22	·
CCCCCCCCCc1nc2sc3c(c2c(=O)n1NC(=O)c1ccc([N+](=O)[O-])cc1)CC(C)(C)OC3	9	55*	42	56*	-42	-12	62*
COCc1cc(S(=O)c2ccc(Cl)cc2)nc(C)n1 (centres undefined)	34	87*	-2	64*	0	29	83*
COc1ccc(Nc2cccc3ccccc23)cc1	-11	76*	82*	104*	-22	-115	-4
O=C1C=C(NC2=CC3OC(c4ccccc4)OCC3OC2=O)CCC1 (centres undefined)	44	71*	8	71*	-11	25	47*
Cc1ccccc1NC(=O)CCc1nnc2ccc(N3CCC4(CC3)OCCO4)nn12	8	8	-4	5	5	13	·
O=C(Nc1ccc2c(c1)OCO2)c1cc(-c2ccc(O)cc2)on1	-165	52*	-12	-82	-41	-205	3
OC[C@@H]1[C@@H](c2ccc(Cl)cc2)C(c2ccccc2)=NN1c1ccccc1	19	22	4	22	-6	11	·
